The values below are quoted from earlier work in PubChem BioAssay AID977608.

About 4,300 (100%) of roughly 4,300 compounds were called active. No cut-off is given here; in the data, nearly all actives have IC50 up to about 1400 µM. The set was probably picked from earlier hits. The list shows a part of the results. Square brackets hold non-standard residues; d marks the D form. Peptide text beside a SMILES is read from it. * marks the point of attachment. 3Pal = N[C@@H](Cc1cccnc1)C(=O)O; hLeu = CC(C)CC[C@H](N)C(=O)O; β3hL = CC(C)C[C@H](N)CC(=O)O; X1 = CC(=O)[C@H](CC(=O)O)N*

This series in a line: protein-ligand inhibition affinities from structures – PDB-derived complexes (AID 977608).

The term IC50 denotes the midpoint of a concentration-inhibition curve. In the case of `O=C(Nc1nc2ccccc2s1)c1cccc2c1CN(c1nc(C(=O)O)c(CCCOc3ccc(-n4ncc5cncnc54)cc3)s1)CC2`, the 50% inhibitory concentration (IC50) (literature IC50, protein: Bcl-2-like protein 1 Bcl-xL, PDB entry 4tuh) was 100 µM (active).
In the case of `Cc1c(-c2c([C@H](OC(C)(C)C)C(=O)O)n(C)c(=O)c3ccccc23)cc(F)c2c1CCCO2`, for the setting “literature IC50, protein: HIV-1 Integrase HIV-1 IN, PDB entry 4ojr”, the IC50 is 0.038 µM (active).
For the molecule `CCc1sc(-c2ccc(OC)c(OCCF)c2)nc1CSc1nc(N)cc(N)n1`, the IC50 (literature IC50, protein: Deoxycytidine kinase, Human dCK C4S-S74E mutant, PDB entry 4jlm) is 0.0227 µM (active).
Turning to `Cc1ccc(CN(C)c2cc(C)nc3ncnn23)cc1`, the half-maximal inhibitory concentration (IC50) (literature IC50, protein: Bromodomain-containing protein 4, PDB entry 4men) was 125 µM (active).
For `C[N+](C)(C)CCCC(=O)O`, the 50% inhibitory concentration (IC50) (literature IC50, protein: human gamma-butyrobetaine hydroxylase, PDB entry 4c5w) is 3.3 µM (active).
Consider `COc1cc(Nc2nccc(Nc3ccc4c(C)[nH]nc4c3)n2)cc(OC)c1OC`, for which the IC50 (literature IC50, protein: Bromodomain-containing protein 4 BRD4-1, PDB entry 4o78) is 4.6 µM (active).
As to `COc1cc(NC(=O)c2cccc3cccnc23)c(OC)cc1Cl`, where the note is “literature IC50, protein: 3-OXOACYL-[ACYL-CARRIER-PROTEIN] REDUCTASE FABG, PDB entry 4bo1”, the concentration for half-maximal inhibition (IC50) is 0.05 µM (active).
Consider `CC(C)(C)OC(=O)NCc1cn([C@H]2C[C@@H](C(=O)N3CCC[C@H]3C=N)N(C(=O)CCCc3ccccc3)C2)nn1`, for which, under “literature IC50, protein: PROLYL ENDOPEPTIDASE, PDB entry 4bcc”, the IC50 is 0.009 µM (active).
`[N-]=[N+]=N[C@H]1C[C@@H](C(=O)N2CCC[C@H]2C=N)N(C(=O)CCCc2ccccc2)C1`: the IC50 (literature IC50, protein: PROLYL ENDOPEPTIDASE, PDB entry 4bcb) was 0.003 µM (active).
In the case of `CC(C)C[C@H](NC(=O)[C@@H](Cc1ccc(CN)cc1)NC(=O)[C@H](Cc1ccccc1)N=[N+]=[N-])C(=O)N[C@H](CCS(C)(=O)=O)Cc1ccc(CN)cc1`, where the note is “literature IC50, protein: yeast 20S proteasomes, PDB entry 4inu”, the half-maximal inhibitory concentration (IC50) is 0.00055 µM (active).
On to `Cc1c(O)cccc1C(=O)N[C@H](C(=O)N[C@@H](CO)C(=O)N[C@H](CCS(C)(=O)=O)Cc1ccc(CN)cc1)C(C)C`, for which the IC50 (literature IC50, protein: yeast 20S proteasomes, PDB entry 4int) was 1.6 µM (active).
As to `NC(=O)[C@H](CCCCNC(=O)[C@@H](Cc1ccc(C(=O)c2ccccc2)cc1)NC(=O)CCC1CCCCC1)NC(=O)/C=C/C(=O)O`, the 50% inhibitory concentration (IC50) (literature IC50, protein: Cysteine-free Human Insulin Degrading Enzyme, PDB entry 4lte) is 0.06 µM (active).
As for `COc1cccc(C(O)c2sc(Nc3ccccc3)nc2N)c1` (centres undefined), where the note is “literature IC50, protein: Cyclin-dependent kinase 2, PDB entry 3qts”, the IC50 was 3.1 µM (active).
On to `Nc1nc(Nc2ccc(S(N)(=O)=O)cc2)sc1C(O)c1ccccc1` (centres undefined), for which the IC50 (literature IC50, protein: Cyclin-dependent kinase 2, PDB entry 3rak) was 0.13 µM (active).
As for `COc1ccc(C(O)c2sc(Nc3ccc(S(N)(=O)=O)cc3)nc2N)cc1` (centres undefined), the concentration for half-maximal inhibition (IC50) (literature IC50, protein: Cyclin-dependent kinase 2, PDB entry 3s1h) was 17 µM (active).
With `COc1cccc(C(O)c2sc(Nc3ccc(S(N)(=O)=O)cc3)nc2N)c1` (centres undefined), the IC50 (literature IC50, protein: Cyclin-dependent kinase 2, PDB entry 3ral) is 0.1 µM (active).
Take `Nc1nc(Nc2ccc(S(N)(=O)=O)cc2)sc1C(O)c1cccc([N+](=O)[O-])c1` (centres undefined): under “literature IC50, protein: Cyclin-dependent kinase 2, PDB entry 3qtx”, the IC50 is 0.07 µM (active).
`COc1ccc(Nc2nc(-c3cccc(C(=O)Nc4ccc(C(=O)O)cc4)c3)c[n+]3cc[nH]c23)cc1OC`: where the note is “literature IC50, protein: Tyrosine-protein kinase SYK, PDB entry 4pv0”, the IC50 is 0.00085 µM (active).
On to `COc1ccc(Cc2nn3c([C@@H](CCCc4ccccc4)[C@@H](C)O)nc(C)c3c(=O)[nH]2)cc1OC`, for which the IC50 (literature IC50, protein: cGMP-dependent 3',5'-cyclic phosphodiesterase, PDB entry 4htx) was 0.0047 µM (active).
As to `CC(=O)N[C@@H](Cc1cccnc1)C(=O)N[C@@H](CC(=O)O)C(=O)N[C@H](CC(=O)N[C@@H](CCC(C)C)C(=O)N[C@@H](CC(=O)O)C(C)=O)CC(C)C` (Ac-[3Pal]D[β3hL][hLeu]-X1), the IC50 is 0.023 µM (active) (literature IC50, protein: Caspase-3, PDB entry 4jje); 0.73 µM (active) (literature IC50, protein: Caspase-7, PDB entry 4jj8); 0.4 µM (active) (literature IC50, protein: Caspase-8, PDB entry 4jj7).
As to `CCOc1cc(C(C)(C)C)ccc1C1=N[C@@](C)(c2ccc(Cl)cc2)[C@@](C)(c2ccc(Cl)cc2)N1C(=O)N1CCN(CCCS(C)(=O)=O)CC1`, the IC50 (literature IC50, protein: E3 ubiquitin-protein ligase Mdm2 (I50L, P92H, L95I mutation), PDB entry 4ipf) was 0.018 µM (active).
`CCC(C)(C)NC(=O)[C@@H](c1cccn1C)N(C(=O)Cn1nnc2ccccc21)c1ccc(NC(C)=O)cc1`: the IC50 (literature IC50, protein: 3C-like proteinase, PDB entry 4mds) was 6.2 µM (active).
Turning to `N#CNC(NCc1ccc(S(=O)(=O)c2cccc(OC(F)(F)F)c2)cc1)Nc1ccncc1` (centres undefined), the concentration for half-maximal inhibition (IC50) (literature IC50, protein: Nicotinamide phosphoribosyltransferase, PDB entry 4lts) was 0.0044 µM (active).
`COc1cccc(-c2cc(C(F)(F)F)[nH]n2)c1`: the IC50 (literature IC50, protein: Phenylalanine--tRNA ligase, PDB entry 4p75) is 80 µM (active).
As to `CCC(=O)O[C@@H]1CC[C@@]2(C)[C@H](CC[C@@H]3[C@@H]2CC[C@]2(C)[C@@H]([C@H](C)CCC(=O)O)CC[C@@H]32)C1`, under “literature IC50, protein: vitamin D3 receptor ligand binding domain, PDB entry 3w5t”, the IC50 was 30 µM (active).
With `CC1C=CC(C(=O)Nc2ccc(Oc3cc4cnn(C)c4cc3-c3cn[nH]c3)c(F)c2)C(=O)N1c1ccc(F)cc1` (centres undefined), the concentration for half-maximal inhibition (IC50) (literature IC50, protein: Hepatocyte growth factor receptor, PDB entry 4eev) is 0.0047 µM (active).
As for `CC1=C(C(=O)N[C@H](C)C(=O)N[C@@H](Cc2c[nH]c3ccccc23)C(=O)N[C@@H](Cc2ccccc2)[C@@H](O)[C@H](C)CO)Cc2ccccc21`, the IC50 (literature IC50, protein: yCP, PDB entry 4qlt) was 0.0025 µM (active).
Consider `CC1=C(C(=O)N[C@H](C)C(=O)N[C@@H](Cc2c[nH]c3ccccc23)C(=O)N[C@@H](CC2CCCCC2)[C@@H](O)[C@H](C)CO)Cc2ccccc21`, for which the IC50 (literature IC50, protein: yCP, PDB entry 4qlu) was 0.0083 µM (active).
Regarding `OC(Cc1cnc2ccccn12)([P+](O)(O)O)[P+](O)(O)O`, the IC50 (literature IC50, protein: human FARNESYL PYROPHOSPHATE SYNTHETASE, PDB entry 2vf6) was 0.003 µM (active).
In the case of `CCC(=O)Nc1ccc(OC)c(Nc2ncc(Cl)c(-c3c[nH]c4ccccc34)n2)c1`, the 50% inhibitory concentration (IC50) (literature IC50, protein: Epidermal growth factor receptor, PDB entry 4li5) was 0.55 µM (active).
In the case of `COc1ccc2c(c1OC)CN(C)c1c-2ccc2cc3c(cc12)OCO3`, the IC50 (literature IC50, protein: Chitinase A(W275G mutant), PDB entry 3as1) was 95 µM (active).
Regarding `c1ccc(-c2nc(-n3cnnc3)c3ccccc3n2)cc1`, the half-inhibitory concentration (IC50) (literature IC50, protein: 3-OXOACYL-[ACYL-CARRIER-PROTEIN] REDUCTASE FABG, PDB entry 4bnu) was 0.02 µM (active).
Take Ac-NSNAIKN-NH2: the IC50 (literature IC50, protein: Low-density lipoprotein receptor-related protein 6, PDB entry 3soq) is 27 µM (active).
Consider `CC[C@H](C)[C@H](NC(=O)[C@H](CCC(=O)O)NC(=O)[C@H](C)NC(C)=O)C(=O)N[C@H](CO)CCCCN`, for which the IC50 (literature IC50, protein: Streptopain, PDB entry 4d8i) is 0.205 µM (active).
Take `CCNC(=O)c1ccc(C(=O)NCCC2CCN(c3ncnc4cc(C(N)=O)sc34)CC2)s1`: for the setting “literature IC50, protein: NAD-dependent protein deacetylase sirtuin-3, mitochondrial, PDB entry 4jsr”, the IC50 was 0.004 µM (active).
As for `Nc1nc(NC2CCCCC2)sc1C(O)c1ccc2ccccc2c1` (centres undefined), the half-maximal inhibitory concentration (IC50) (literature IC50, protein: Cyclin-dependent kinase 2, PDB entry 3rah) is 0.012 µM (active).
For the molecule `Nc1nc(NC2CCCCC2)sc1C(O)c1cccc([N+](=O)[O-])c1` (centres undefined), the IC50 (literature IC50, protein: Cyclin-dependent kinase 2, PDB entry 3r9n) was 1.4 µM (active).
